# Out of some 65,000 compounds screened, about 2,100 (3.2%) showed an effect of 50% or more. The median lay at about -52%. The list comes from a sample in which strong results are over-represented; it also holds similar structures and randomly drawn compounds.
# Test system: Plasmodium falciparum
# Assay: Screen against P. falciparum Asexual Blood Stage (ABS), at 5uM
# Format: functional, Dd2
# Conditions: tested at 5 uM
row,Structure (SMILES),INHIBITION
1,Cc1cccnc1CNC[C@H]1Cn2cc(-c3ccccc3)nc2CO1,30.8%
2,Cc1cccc(CN2Cc3ccnn3CC(COCC3CC3)C2)n1 (stereo not drawn),-11.3%
3,Cc1ccc(C(C)NC(=O)CSCC(N)=O)cc1 (stereo not drawn),-54.8%
4,Cc1nccn1CCC1CCCCN1Cc1cccc(CCN)c1 (stereo not drawn),59.8%
5,Cc1nn(C)c(C)c1C1CCCN1C(=O)c1ccc2nnc(C)n2c1 (stereo not drawn),-60.9%
6,Cc1cc(C(=O)N2CCc3ncc(CN4CCCC4)n3CC2)no1,-1.1%
7,Cc1cccc2c(CCNC(=O)NCCC[S+](C)[O-])c[nH]c12 (stereo not drawn),-85.3%
8,O=C(Cn1nc(-c2ccc(F)cc2)oc1=O)NCc1ccc(F)cc1,-11.2%
9,O=C(C1CC1)N1CCC2(COCc3cnc(N4CCOCC4)nc32)C1 (stereo not drawn),-76.2%
10,CC(CCc1ccc(F)c(F)c1)NS(=O)(=O)Cc1ccon1 (stereo not drawn),-44.6%
11,Cc1nc2ccccc2nc1CN1CCCC1Cn1cncn1 (stereo not drawn),62.3%
12,Cc1nccn1CCC1CCCCN1Cc1cnc(N(C)C)nc1 (stereo not drawn),4.12%
13,CN(C)CC1(O)CCN(S(=O)(=O)c2cccc(F)c2)C1 (stereo not drawn),66.7%
14,CN1CCCc2cc(-c3cncn3CCNC3CCS(=O)(=O)C3)ccc21 (stereo not drawn),-79.3%
15,Cc1cc2ccccc2n1CCC(=O)NCc1ncc[nH]1,-0.748%
16,Cc1nc(CN2CCCC(CCc3ccc(F)cc3F)C2)c[nH]1 (stereo not drawn),57.6%
17,CC(=O)N1[C@H](CN(C)C)C[C@@H]2CN(C(=O)c3ccno3)CC[C@@H]21,22.2%
18,Cn1cc(CCNCc2cc(Cl)c3c(c2)OCCO3)cn1,-26.6%
19,COCCC(=O)N1CCCC2(CCC(=O)N2CCOC)CC1 (stereo not drawn),-122%
20,COCCNC(=O)[C@H]1C[C@@H]2CCN(Cc3nccs3)C[C@H]2O1,-127%
21,Cc1cccc(CN2CCOCC3(CCN(C4CCOCC4)C3)C2)n1 (stereo not drawn),42.5%
22,CN1CCC(N(CCc2ccccc2)C(=O)c2ccc(C#N)cc2)CC1,28.4%
23,Cc1cc(NC(=O)c2ccc(CN3CC[C@H](O)C3)cc2)ccc1F,21.2%
24,CCC[C@H]1CN(S(=O)(=O)c2ccccc2)C[C@@H]1N,16.5%
25,CN(C)CC(C)(O)CNC(=O)Nc1sc2ccccc2c1Cl (stereo not drawn),63.2%
26,COc1ccccc1C1(CNCc2cccc(C#N)c2)CCOCC1,66.9%

row,Structure (SMILES),INHIBITION
1,CNc1cc(C)nc(N2C[C@@H](C(=O)O)[C@H](C3CC3)C2)n1,-75.5%
2,Cc1cc(C)nc(N2CCCC(c3nccn3CCCN(C)C)C2)c1 (stereo not drawn),51.7%
3,Cc1cc(C2CCCN(CCc3ccc4c(c3)CCO4)C2)n[nH]1 (stereo not drawn),-25.4%
4,Cc1noc(C)c1CN1C[C@@H](N(C)Cc2ccco2)[C@H]2OCCC[C@H]21,50.4%
5,O=C(Cc1cccc(Cl)c1)N[C@@H]1CCNC[C@H]1O,-75.4%
6,Cc1noc(NC(=O)c2cccc(Br)c2)n1,-81.9%
7,CN1CCC(CCc2ccnc(NC(=O)c3ccccn3)c2)CC1,-102%
8,CN(C)c1ccnc(N2CCC(NCCOc3ccccc3)CC2)n1,61.5%
9,Cc1ccc2c(c1)CN(C(=O)c1cccnc1)C(CN(C)C)CO2 (stereo not drawn),29.2%
10,COc1c(CNCC(O)c2cccc(F)c2)c(C)nn1C (stereo not drawn),-92.7%
11,CCc1cc(N2C[C@H](C3CC3)[C@@H](N)C2)nc(N2CCCC2)n1,69.6%
12,c1ccc(-c2cc(CNCCCN3CCCCC3)c3nnnn3c2)cc1,65.4%
13,O=C(c1cccnc1)N1CCN2C[C@H](OCc3ccccc3)C[C@H]2C1,-19.2%
14,COc1ccc(S(=O)(=O)C2CCN(C(=O)c3cc(C)cs3)CC2)cc1,-23.3%
15,CCN1C(=O)CC(c2ccccc2)C12CCN(CC1CCOCC1)CC2 (stereo not drawn),50.3%
16,Cn1cc(NC(=O)Cn2cc(-c3ccccc3)ncc2=O)cn1,-15.3%
17,COc1ccc(C(=O)CCC(=O)NCc2c(C)noc2C)cc1F,-164%
18,COc1cc(CNC(C)c2ccc(F)c(F)c2)cc2c1OCCO2 (stereo not drawn),-7.66%
19,CC(C)(CNC1CCCN(Cc2ccccc2F)C1)CN1CCOCC1 (stereo not drawn),56.4%
20,CC(Cn1ccnc1)NC(=O)C1(c2ccc(F)cc2)CCCC1 (stereo not drawn),-16.4%
21,COc1cc(CCC(=O)N2CCC(c3cc4ncccc4[nH]3)CC2)on1,-0.239%
22,Cc1ccc(CNC(=O)c2cc(Cn3ccnc3C(C)C)[nH]n2)o1,-76.4%
23,Cc1c(C)n(Cc2ccccn2)c2nc3c(c(N)c12)CCCCCC3,60.3%
24,O=C(CC1CC1)N1CC[C@H]2[C@@H]1CCC(=O)N2c1cccnc1,-27.5%
25,COc1ccccc1CN1CC(OC)CN(C(=O)OCC(C)C)CC1=O (stereo not drawn),-40.4%
26,CC(C)c1nc(C2CCCN(Cc3nnc(C4CC4)o3)C2)no1 (stereo not drawn),-52.6%

row,Structure (SMILES),INHIBITION
1,O=C(c1cc(Cl)ccc1F)N1CCCC1Cn1cccn1 (stereo not drawn),-101%
2,OCC1(Cc2ccccc2F)CCCN(c2ccc3ccccc3n2)C1 (stereo not drawn),-37.1%
3,Cc1csc(CNC(=O)NCC(O)c2ccc(F)cc2)n1 (stereo not drawn),-12.9%
4,O=C(c1ccc2[nH]ccc2c1)N1CCCSCC1CN1CCCC1 (stereo not drawn),21.3%
5,CCS(=O)(=O)N1CCc2c(cccc2NC(=O)NCCO)C1,-14.1%
6,COCCC1COC2(CCN(C(=O)c3ccsc3)CC2)C1 (stereo not drawn),-101%
7,CCN(C(=O)CN1CCn2c(nnc2C2CC2)C1)C1=CCCCC1,-67.6%
8,CC(CNC(=O)c1ccc(Cl)cc1F)N1CCCC1 (stereo not drawn),-2.96%
9,CN(C)C[C@H]1OC[C@@H]2CCN(S(=O)(=O)c3ccccc3)C[C@@H]21,-3.11%
10,CS(=O)(=O)N1CCN(C(=O)C2CSCCC(=O)N2)CC1 (stereo not drawn),-38.6%
11,c1cc(CNCC2CNc3ccnn3C2)cc(OC2CCCC2)n1 (stereo not drawn),-58.6%
12,Cc1nnc2n1CCN(Cc1ncc(-c3ccc(F)cc3)o1)C2,8.55%
13,CC(C)(C)CC(=O)NC(C)(C(N)=O)c1cccc(Cl)c1 (stereo not drawn),-54.6%
14,CCN(CCS(=O)(=O)c1ccc(Cl)cc1)Cc1ccc(OC)c(OC)c1,-18.6%
15,Cc1ccc(CN2CCc3nnc(COCCN(C)C)n3CC2)o1,-116%
16,Cc1cc(CNCC2(O)CCOCC2)ccc1F,16.2%
17,O=C1CC2(CNCCN(C(=O)Nc3ccccc3)C2)CN1 (stereo not drawn),-59.9%
18,CN(CC1CC1)c1ccc2ccc(C(=O)NC3CCCCC3)cn12,54.6%
19,CC(O)CNc1c(NCc2ccco2)c(=O)c1=O (stereo not drawn),-192%
20,NS(=O)(=O)c1ccc(NCc2ccccc2F)cc1C(F)(F)F,-6.73%
21,Cc1ccc(OC2(C(=O)NC(C)Cc3ccncc3)CCNCC2)cc1 (stereo not drawn),-39.1%
22,COc1ccc(CN2CCCC2)cc1Oc1ccc(NC(C)=O)cc1,-44.6%
23,O=C(c1cccc(Cn2ccnc2)c1)N1CCCC(n2cccn2)C1 (stereo not drawn),61.4%
24,CC(C1CCN(Cc2ccccc2OC(F)F)CC1)N1CCOCC1 (stereo not drawn),9.39%
25,CC(=O)N1CCN(C(=O)Nc2ccccc2)CC2(CC(=O)N(C)C2)C1 (stereo not drawn),13.6%
26,CCN(CC)Cc1ccc(C(=O)NC2CCc3cc(Cl)ccc32)o1 (stereo not drawn),56%

row,Structure (SMILES),INHIBITION
1,Cc1ccc(C(CNCc2ccncc2)N2CCOCC2)s1 (stereo not drawn),-40.9%
2,Fc1ccc(CN2CCc3ncnc(C4CCOC4)c3CC2)cc1 (stereo not drawn),-78.8%
3,CC(CNC(=O)c1cnc[nH]1)Oc1ccccc1Br (stereo not drawn),-61.4%
4,c1ncn(CC2CCCN2Cc2cn3ccsc3n2)n1 (stereo not drawn),-64.9%
5,CS(=O)(=O)CCN1CCN(c2ccc(Cl)cn2)CC1,0.0372%
6,Cc1ccc2c(c1)CN(C(=O)c1cnc(C)cn1)C(CN(C)C)CO2 (stereo not drawn),-86.1%
7,O=C(CCN1CCCC1C1CCCCC1)N1CCc2sccc2C1 (stereo not drawn),59.9%
8,c1cnc(N2CC[C@@H](N3CCOCC3)[C@@H]2Cc2ccncc2)nc1,-78%
9,Cc1cccc(C2CCCN2Cc2nc(N)nc(N(C)C)n2)c1C (stereo not drawn),-12.4%
10,NC(=O)N1CCC2(CC1)CN(c1ccsc1)C(=O)CO2,-60.1%
11,Cc1nccn1CCCn1cncc1-c1ccc2c(c1)CCCN2C,-15.5%
12,O=C(c1cccc2ncccc12)N1CCCC(n2ccnc2)C1 (stereo not drawn),-2.7%
13,O=C(NCCCn1ccnc1)NCC(c1ccco1)N1CCCC1 (stereo not drawn),-96.3%
14,COCC1CC2(CCN(Cc3ccoc3)CC2)CN1Cc1ccccn1 (stereo not drawn),57.2%
15,CCn1cc(CNc2ccc3nccnc3c2)cn1,-14.1%
16,Cc1nccc(NCc2cncc3c2CCN(CC2CCOC2)C3)n1 (stereo not drawn),-81.6%
17,Cc1noc(CN2C[C@@H]3CC[C@H]2CN(C2Cc4ccccc4C2)C3)n1,3.93%
18,Cn1cc(CN2CCc3nc(-c4ccccn4)nc(O)c3C2)cn1,-3.83%
19,CN1CC2(CCC1=O)CCN(CC[C@@H](O)c1ccccc1)CC2,-14%
20,COc1ncccc1CNCc1c(C(C)C)nn(C)c1OC,-29.9%
21,CC(C)C1=NOC2(CCN(Cc3c[nH]c4ccccc34)CC2)C1,2.84%
22,O=C(CCN1CCCC1c1cccc2c1OCCO2)N1CCOCC1 (stereo not drawn),-24.9%
23,O=C1CNc2ncnc(Nc3cnn(Cc4ccc(F)cc4)c3)c2N1,-134%
24,O=C(NCC1CC1)[C@@H]1CCO[C@@H]2CCN(Cc3ccc(F)cc3)C[C@H]21,22.5%
25,Fc1ccc(CN2CCC3(CC2)CCN(c2ncccn2)CC3)cc1,55%
